Activity calls are given as the source filed them.
What was measured:
[1] = small-molecule microarray binders of probe aLefty2, primary screen, biochemical, biotinylated probe, 635/667 nm fluorescence (AID 1094); settings: higher = more signal;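 also: score merges spot fluorescence near 667 nm with spot signal-to-noise ratio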
[2] = system: Noggin (protein binding on small-molecule microarray); assay: Noggin binders on small-molecule microarray, primary screen, biochemical, 635/667 nm fluorescence (AID 1095); settings: 635 nm fluorescence, higher = more signal;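 also: score merges 667 nm feature fluorescence with signal to noise over triplicate slides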
[3] = target: Neurogenic locus notch homolog protein 3 (Homo sapiens) (UniProt Q9UM47); assay: NOTCH3 binders on small-molecule microarray, primary screen, biochemical, 635/667 nm fluorescence (AID 1096); settings: NOTCH3 binding, 635 nm fluorescence, higher = more signal
Neurogenic locus notch homolog protein 3 (Homo sapiens), sequence (Q9UM47 whole entry, looked up): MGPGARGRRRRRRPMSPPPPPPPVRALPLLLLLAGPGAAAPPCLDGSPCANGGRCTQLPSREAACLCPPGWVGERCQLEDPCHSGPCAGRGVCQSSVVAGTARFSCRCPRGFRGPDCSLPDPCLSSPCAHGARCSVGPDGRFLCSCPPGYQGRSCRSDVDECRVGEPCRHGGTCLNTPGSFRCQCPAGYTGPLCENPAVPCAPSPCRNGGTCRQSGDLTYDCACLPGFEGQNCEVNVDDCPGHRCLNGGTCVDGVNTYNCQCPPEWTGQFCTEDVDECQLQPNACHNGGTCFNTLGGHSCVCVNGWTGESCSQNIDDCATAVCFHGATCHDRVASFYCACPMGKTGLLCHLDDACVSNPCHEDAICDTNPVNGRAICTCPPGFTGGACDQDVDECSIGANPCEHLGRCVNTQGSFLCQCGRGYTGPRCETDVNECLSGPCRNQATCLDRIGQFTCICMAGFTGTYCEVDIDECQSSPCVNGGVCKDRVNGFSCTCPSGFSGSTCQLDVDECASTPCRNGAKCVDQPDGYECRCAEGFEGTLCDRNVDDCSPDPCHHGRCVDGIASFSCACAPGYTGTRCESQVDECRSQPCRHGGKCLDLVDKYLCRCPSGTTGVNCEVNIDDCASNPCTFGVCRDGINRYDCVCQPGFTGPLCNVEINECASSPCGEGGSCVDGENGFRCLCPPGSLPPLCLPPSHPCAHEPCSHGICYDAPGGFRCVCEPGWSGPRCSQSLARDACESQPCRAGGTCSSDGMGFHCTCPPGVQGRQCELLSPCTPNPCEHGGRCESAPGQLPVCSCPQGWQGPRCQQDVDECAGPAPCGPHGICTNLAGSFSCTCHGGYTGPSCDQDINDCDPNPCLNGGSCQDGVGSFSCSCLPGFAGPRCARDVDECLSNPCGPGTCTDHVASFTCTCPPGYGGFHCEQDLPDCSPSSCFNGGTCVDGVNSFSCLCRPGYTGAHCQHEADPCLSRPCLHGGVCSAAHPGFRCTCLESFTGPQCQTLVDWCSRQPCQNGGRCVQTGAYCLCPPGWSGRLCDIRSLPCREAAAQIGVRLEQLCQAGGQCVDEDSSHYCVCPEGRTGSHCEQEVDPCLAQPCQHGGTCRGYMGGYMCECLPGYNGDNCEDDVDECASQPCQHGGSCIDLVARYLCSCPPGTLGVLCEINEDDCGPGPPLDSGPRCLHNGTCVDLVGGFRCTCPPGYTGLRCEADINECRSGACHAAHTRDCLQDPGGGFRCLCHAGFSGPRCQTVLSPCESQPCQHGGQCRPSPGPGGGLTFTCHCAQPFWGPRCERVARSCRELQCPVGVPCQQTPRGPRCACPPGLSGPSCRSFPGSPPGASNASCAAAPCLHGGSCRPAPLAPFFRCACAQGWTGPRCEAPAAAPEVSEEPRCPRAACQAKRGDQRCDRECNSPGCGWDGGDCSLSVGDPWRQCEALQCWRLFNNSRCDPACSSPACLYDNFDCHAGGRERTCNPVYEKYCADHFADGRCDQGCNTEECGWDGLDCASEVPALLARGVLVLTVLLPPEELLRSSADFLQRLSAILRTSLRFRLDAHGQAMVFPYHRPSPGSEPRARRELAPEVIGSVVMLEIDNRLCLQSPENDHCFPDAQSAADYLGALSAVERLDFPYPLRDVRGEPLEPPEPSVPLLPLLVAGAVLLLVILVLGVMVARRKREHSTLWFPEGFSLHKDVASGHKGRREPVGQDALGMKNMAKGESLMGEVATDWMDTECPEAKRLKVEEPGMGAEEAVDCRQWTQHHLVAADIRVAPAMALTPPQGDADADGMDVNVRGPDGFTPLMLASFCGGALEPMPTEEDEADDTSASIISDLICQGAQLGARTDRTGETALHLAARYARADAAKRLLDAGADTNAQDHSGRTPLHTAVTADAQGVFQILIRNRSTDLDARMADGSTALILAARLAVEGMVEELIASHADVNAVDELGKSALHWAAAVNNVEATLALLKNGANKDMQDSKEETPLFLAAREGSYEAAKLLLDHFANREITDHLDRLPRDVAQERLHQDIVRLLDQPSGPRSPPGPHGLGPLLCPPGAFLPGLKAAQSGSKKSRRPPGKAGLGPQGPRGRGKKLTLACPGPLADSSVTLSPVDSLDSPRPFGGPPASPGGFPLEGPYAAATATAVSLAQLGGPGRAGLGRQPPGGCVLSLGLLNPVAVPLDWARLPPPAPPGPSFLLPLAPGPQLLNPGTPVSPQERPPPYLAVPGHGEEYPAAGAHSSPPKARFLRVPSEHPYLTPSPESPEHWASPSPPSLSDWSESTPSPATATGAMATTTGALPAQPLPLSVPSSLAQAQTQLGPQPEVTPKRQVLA

[4] = small-molecule microarray binders of probe aEGFR, primary screen, biochemical, biotinylated probe, 635/667 nm fluorescence (AID 1097); settings: higher = more signal;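 also: probe is a biotinylated anti-EGFR antibody binding compounds printed on slides; score combines fluorescence near 667 nm and signal to noise of each spot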
[5] = system: Plasmodium falciparum Sir2 (PF13_0152, Sir2A); assay: pfSir2 binders on small-molecule microarrays, primary screen, biochemical, small-molecule microarray, 635 nm fluorescence (AID 1098); settings: small-molecule microarray binding, fluorescence 635 nm; higher = more signal;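 also: score merges spot fluorescence intensity with its signal-to-noise ratio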
[6] = small-molecule microarray binders of probe aDKK1, primary screen, biochemical, biotinylated probe, 635/667 nm fluorescence (AID 1099); settings: higher = more signal;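 also: score merges 667nm spot fluorescence with signal to noise across triplicate slides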
[7] = small-molecule microarray binders of probe aCHRDL2, primary screen, biochemical, biotinylated probe, 635/667 nm fluorescence (AID 1100); settings: higher = more signal
[8] = splicing luciferase reporter signal modulators, primary screen, spliceosome inhibition project, cell-based, HEK293, splice +/- reporter (AID 1101); settings: luminescence, 24 h, higher = more signal, called active from +8 up or from −8 down;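 also: HEK293 cells carrying a splicing-competent luciferase reporter gene; test concentration not given here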
[9] = target: Fibroblast growth factor 10 (Homo sapiens) (UniProt O15520); assay: FGF10 binders on small-molecule microarrays, primary screen, biochemical, small-molecule microarray, 635 nm fluorescence (AID 1102); settings: FGF10 binding, fluorescence 635 nm, higher = more signal
Fibroblast growth factor 10 (Homo sapiens), sequence (O15520 whole entry, looked up): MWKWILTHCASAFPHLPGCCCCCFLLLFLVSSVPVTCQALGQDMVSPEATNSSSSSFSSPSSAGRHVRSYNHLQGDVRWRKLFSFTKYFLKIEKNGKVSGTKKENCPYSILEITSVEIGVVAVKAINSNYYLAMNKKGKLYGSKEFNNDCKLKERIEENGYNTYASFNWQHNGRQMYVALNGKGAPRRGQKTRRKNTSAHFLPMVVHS

[10] = system: glycogen synthase kinase-3 (GSK3A per assay name; protocol says GSK3B); assay: GSK3 binders on small-molecule microarrays, primary screen, biochemical, small-molecule microarray, 635 nm fluorescence, GSK3A (AID 1103); settings: small-molecule microarray binding, fluorescence 635 nm; higher = more signal; also: the record names both GSK3A and GSK3B
[11] = target: Epidermal growth factor receptor (Homo sapiens) (UniProt P00533); assay: EGFR binders on small-molecule microarrays, primary screen, biochemical, small-molecule microarray, 635 nm fluorescence (AID 1104); settings: EGFR binding, higher = more signal;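 also: score merges 667 nm emission intensity with spot signal to noise over triplicate slides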
Epidermal growth factor receptor (Homo sapiens), sequence (P00533 whole entry, looked up): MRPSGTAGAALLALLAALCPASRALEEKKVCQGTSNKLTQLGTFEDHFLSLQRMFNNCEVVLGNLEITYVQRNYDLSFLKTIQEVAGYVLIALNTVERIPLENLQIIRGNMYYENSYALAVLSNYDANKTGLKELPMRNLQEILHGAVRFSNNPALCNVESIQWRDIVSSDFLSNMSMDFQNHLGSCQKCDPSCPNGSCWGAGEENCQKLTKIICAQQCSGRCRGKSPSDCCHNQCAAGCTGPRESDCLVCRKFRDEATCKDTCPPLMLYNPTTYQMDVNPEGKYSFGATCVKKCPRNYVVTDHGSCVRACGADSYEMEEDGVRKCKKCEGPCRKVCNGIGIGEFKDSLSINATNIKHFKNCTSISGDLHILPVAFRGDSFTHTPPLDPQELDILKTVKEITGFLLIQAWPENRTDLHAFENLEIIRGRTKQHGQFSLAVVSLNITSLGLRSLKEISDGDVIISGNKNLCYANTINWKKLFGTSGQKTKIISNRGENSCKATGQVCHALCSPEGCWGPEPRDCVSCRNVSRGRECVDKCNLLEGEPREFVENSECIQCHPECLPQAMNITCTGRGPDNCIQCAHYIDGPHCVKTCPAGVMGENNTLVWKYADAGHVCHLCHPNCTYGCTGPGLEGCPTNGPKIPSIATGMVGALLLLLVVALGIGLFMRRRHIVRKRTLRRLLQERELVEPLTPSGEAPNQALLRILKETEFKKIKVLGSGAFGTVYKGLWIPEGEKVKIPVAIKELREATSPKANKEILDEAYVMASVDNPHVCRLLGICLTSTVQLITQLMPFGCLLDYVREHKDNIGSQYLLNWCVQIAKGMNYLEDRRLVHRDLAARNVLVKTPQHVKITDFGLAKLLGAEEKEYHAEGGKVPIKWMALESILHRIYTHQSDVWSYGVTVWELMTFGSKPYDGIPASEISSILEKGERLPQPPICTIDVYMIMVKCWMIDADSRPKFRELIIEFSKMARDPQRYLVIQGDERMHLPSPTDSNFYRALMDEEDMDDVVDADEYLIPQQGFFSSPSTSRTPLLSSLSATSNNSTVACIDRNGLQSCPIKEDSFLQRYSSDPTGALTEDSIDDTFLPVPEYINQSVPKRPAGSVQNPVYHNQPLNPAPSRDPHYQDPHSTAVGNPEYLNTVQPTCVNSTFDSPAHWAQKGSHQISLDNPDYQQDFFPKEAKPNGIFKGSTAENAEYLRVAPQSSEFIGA

[12] = target: Follistatin-related protein 3 (Homo sapiens) (UniProt O95633); assay: FSTL3 binders on small-molecule microarrays, primary screen, biochemical, small-molecule microarray, 635 nm fluorescence (AID 1105); settings: FSTL3 binding, higher = more signal;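 also: score merges emission near 667 nm and signal to noise per printed spot across three slides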
Follistatin-related protein 3 (Homo sapiens), sequence (O95633 whole entry, looked up): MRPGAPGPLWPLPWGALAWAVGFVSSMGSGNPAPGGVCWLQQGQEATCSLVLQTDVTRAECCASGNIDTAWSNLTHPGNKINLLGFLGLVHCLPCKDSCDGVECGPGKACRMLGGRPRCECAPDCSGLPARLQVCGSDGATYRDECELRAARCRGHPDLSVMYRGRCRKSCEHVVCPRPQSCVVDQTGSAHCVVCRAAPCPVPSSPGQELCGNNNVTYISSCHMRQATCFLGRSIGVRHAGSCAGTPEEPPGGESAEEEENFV

[13] = target: Dickkopf-related protein 1 (Homo sapiens) (UniProt O94907); assay: DKK1 binders on small-molecule microarrays, primary screen, biochemical, small-molecule microarray, 635 nm fluorescence scan (AID 1106); settings: DKK1 binding, higher = more signal;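 also: score merges emission near 667 nm with signal to noise over three replicate slides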
Dickkopf-related protein 1 (Homo sapiens), sequence (O94907 whole entry, looked up): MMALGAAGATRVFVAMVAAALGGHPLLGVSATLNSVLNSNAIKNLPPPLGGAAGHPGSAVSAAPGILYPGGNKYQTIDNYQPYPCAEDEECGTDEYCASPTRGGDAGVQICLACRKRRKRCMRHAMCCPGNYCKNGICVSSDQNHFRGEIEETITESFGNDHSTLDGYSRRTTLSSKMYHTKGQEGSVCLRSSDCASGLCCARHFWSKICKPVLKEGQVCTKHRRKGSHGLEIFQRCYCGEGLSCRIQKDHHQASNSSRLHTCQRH

[14] = system: Inhibin beta A chain (activin A); assay: INHBA (activin A) binders on microarrays, primary screen, biochemical, small-molecule microarray, 635 nm fluorescence scan (AID 1107); settings: small-molecule microarray binding, higher = more signal;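 also: mouse activin A protein probed at 4.33 µg/mL on printed slides; score merges bound-protein fluorescence near 667 nm with spot signal-to-noise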
[15] = system: Human papillomavirus type 1a protein E7 (residues 44-93); assay: HPV1a E7 fragment binders on microarrays, primary screen, biochemical, small-molecule microarray, residues 44-93, 635 nm fluorescence (AID 1108); settings: small-molecule microarray binding, fluorescence 635 nm; higher = more signal;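 also: E7 fragment applied at 1 µg/mL in TBST for 1 h at 4 C; score combines spot fluorescence with its signal to noise ratio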
[16] = modulators of HCV replicon luciferase signal, primary screen, HCV replication inhibitor project, Huh7 cells, luciferase reporter (AID 1109); settings: 48 h, higher = more signal;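 also: huh7 hepatoma cells harbouring a luciferase neomycin HCV replicon reporter; luciferase luminescence as measure of HCV replicon replication; test concentration not given here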
[17] = target: Left-right determination factor 2 (Homo sapiens) (UniProt O00292); assay: LEFTY2 binders on small-molecule microarrays, primary screen, biochemical, small-molecule microarray, 635 nm fluorescence scan (AID 1110); settings: LEFTY2 binding, higher = more signal
Left-right determination factor 2 (Homo sapiens), sequence (O00292 whole entry, looked up): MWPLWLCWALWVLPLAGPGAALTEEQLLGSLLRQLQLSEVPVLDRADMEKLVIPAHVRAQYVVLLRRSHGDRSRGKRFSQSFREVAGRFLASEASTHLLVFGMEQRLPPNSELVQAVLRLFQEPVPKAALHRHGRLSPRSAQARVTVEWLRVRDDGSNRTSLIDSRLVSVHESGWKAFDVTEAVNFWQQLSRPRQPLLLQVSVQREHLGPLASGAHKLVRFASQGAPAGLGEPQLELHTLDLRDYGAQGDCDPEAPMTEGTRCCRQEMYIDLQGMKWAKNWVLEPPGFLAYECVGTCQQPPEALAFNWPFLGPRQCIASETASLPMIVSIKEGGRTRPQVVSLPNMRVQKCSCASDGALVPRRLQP

[18] = target: Calmodulin-1 (Homo sapiens) (UniProt P0DP23); assay: CALM1 binders on microarrays, EGTA buffer, profiling panel, biochemical, small-molecule microarray, Cy5-labelled CALM1 (AID 1111); settings: Cy5-CALM1 binding fluorescence, higher = more signal;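 also: labelled calmodulin applied in Tris saline Tween buffer holding calcium plus EGTA and DTT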
[19] = target: Calmodulin-1 (Homo sapiens) (UniProt P0DP23); assay: calcium-bound CALM1 binders on microarrays, profiling panel, artefact control for SMM control-protein annotation, biochemical, small-molecule microarray, Cy5-labelled CALM1, plus calcium (AID 1112); settings: Cy5-CALM1 binding fluorescence, higher = more signal;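 also: score merges spot fluorescence with signal to noise from triplicate slides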
[20] = small-molecule microarray binders of probe aWnt5a, primary screen, biochemical, biotinylated probe, 635/667 nm fluorescence (AID 1113); settings: higher = more signal;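 also: score merges 667 nm fluorescence intensity with signal-to-noise per printed feature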

| Compound | composite z-score [1] | composite z-score [2] | composite z-score [3] | composite z-score [4] | composite z-score [5] | composite z-score [6] | composite z-score [7] | z-score [8] | composite z-score [9] | composite z-score [10] | composite z-score [11] | composite z-score [12] | composite z-score [13] | composite z-score [14] | composite z-score [15] | z-score [16] | composite z-score [17] | composite z-score [18] | composite z-score [19] | composite z-score [20] |
| --- | --- | --- | --- | --- | --- | --- | --- | --- | --- | --- | --- | --- | --- | --- | --- | --- | --- | --- | --- | --- |
| COc1ccc([Si](C)(C)[C@H]2[C@H](CC(=O)N(CCO)Cc3ccccc3)O[C@@]3(C(=O)N(Cc4ccc(N5CCOC5=O)cc4)c4ccccc43)[C@@H]2C)cc1 | -0.0595 | 0.821 | 0.361 | -0.146 | 0.614 | 0.0402 | 0.32 | -1.56 (inactive) | 0.286 | -0.137 | 0.109 | 0.276 | 0.512 | 0.6 | 0.162 | -2.94 | 0.23 | 0.228 | 0.342 | -0.0944 |
| CC(C)C[C@@H]1NC(=O)[C@@]23C(=O)N[C@@H](Cc4ccccc4)C2[C@H](C)[C@@]2(C)O[C@H]2C3/C=C/C/C=C\CNC(=O)[C@H](Cc2ccccc2)NC1=O (stereo not given in full) | -0.202 | 0.404 | 0.414 | -0.0671 | 0.608 | -0.117 | -0.417 | -0.639 (inactive) | 0.286 | 0.151 | 0.137 | 0.315 | 0.335 | 1.49 | -1.3 | -2.08 | 0.534 | -0.388 | -0.485 | -0.152 |
| CCN(CC)c1ccc(N2CC=CC34O[C@@H]5C=CCOC(=O)[C@@H]5[C@H]3C(=O)N(C(C)CO)[C@@H]4C2=O)cc1 (stereo not given in full) | -0.0592 | -1.39 | -0.894 | -0.252 | -0.928 | 0.0831 | 0.495 | -0.405 (inactive) | -0.749 | -2.21 | -1.5 | -1.5 | -1.01 | 0.509 | -1.09 | -0.533 | -1.21 | -1.1 | -0.201 | -0.154 |
| COc1ccc([Si](C)(C)[C@H]2[C@H](CC(=O)N(CCO)Cc3ccccc3)O[C@@]3(C(=O)N(Cc4ccc(N5CCC5=O)cc4)c4ccccc43)[C@@H]2C)cc1 | -0.166 | -0.156 | -0.813 | -0.302 | 0.811 | 0.0433 | 0.4 | -0.439 (inactive) | -0.802 | -0.39 | -0.443 | -0.155 | 0.183 | 0.577 | -0.403 | -3.87 | 0.271 | 0.0311 | 0.705 | -0.187 |
| Cc1ccc(N2C(=O)c3ccccc3[C@](C)(C(=O)NC3CC3)[C@@H]2c2ccc(CO)cc2)nc1 | 0.149 | 0.381 | -0.591 | -0.0564 | -0.168 | 0.931 | 0.541 | 0.466 (inactive) | -0.0779 | -0.0639 | -0.0541 | 0.44 | 0.272 | 1.13 | -1.22 | 0.344 | 0.129 | -2.49 | -0.231 | -0.0792 |
| [N-]=[N+]=NCc1ccccc1C[C@@]1(C(=O)NCc2ccccc2)N=C(c2ccc(OCCCO)cc2)O[C@@H]1c1ccccc1 | 0.247 | -0.41 | -0.0209 | 0.0139 | 0.92 | 0.928 | 1.12 | -1.4 (inactive) | 0.185 | 0.6 | -0.471 | -0.159 | -0.373 | 0.661 | 0.212 | -3.05 | -0.592 | 1.43 | 1.21 | 0.0761 |
| COCCCNC(=O)[C@@]1(C)c2ccccc2C(=O)N(Cc2cc(F)cc(C(F)(F)F)c2)[C@H]1c1ccc(CO)cc1 | 0.584 | -1.44 | -1.22 | -0.293 | 0.938 | 0.612 | 0.862 | -0.112 (inactive) | 0.22 | -0.611 | -1.79 | -1.69 | -2.23 | -0.39 | -0.762 | 0.67 | -1.88 | -0.416 | 0.49 | -0.178 |
| CC(C)CNC(=O)[C@@H]1c2ccccc2C(=O)N(Cc2ccc(OC(F)(F)F)cc2)[C@H]1c1ccc(CO)cc1 | -0.0329 | 1.3 | 1.04 | 0.0378 | 1.46 | 0.799 | 0.922 | -0.787 (inactive) | 0.64 | 1.28 | 0.346 | 1.26 | 0.407 | 0.254 | -0.491 | -0.913 | 0.569 | 0.986 | -0.614 | 0.0519 |
| C=CC[C@]1(C(=O)N2CCCCC2)COC(c2ccc(OCCCO)cc2)=N1 | 0.0499 | 0.452 | -0.904 | -0.0933 | -0.0697 | -0.0336 | 0.83 | 0.682 (inactive) | -0.621 | -0.217 | -1 | -1.32 | -0.358 | 1.28 | 0.0296 | -1.1 | -0.727 | -1.56 | -0.29 | -0.176 |
| O=C1c2ccccc2[C@@]2(Cc3ccccc3N(CC(F)(F)F)C2=O)[C@H](c2ccc(CO)cc2)N1Cc1ccccc1C(F)(F)F | -0.0412 | -1.51 | -1.18 | -0.26 | -1.84 | 0.471 | 0.957 | -0.0373 (inactive) | -0.316 | -1.41 | -0.903 | -1.15 | -1.95 | 1.04 | -0.713 | 0.301 | -0.888 | -0.434 | 0.0123 | -0.104 |
| CC(C)[C@@H](C(=O)O)n1cc(-c2ccccn2)nn1 | -0.378 | 0.332 | 0.309 | -0.0508 | -0.0369 | 0.98 | 0.33 | -0.015 (inactive) | 0.0739 | 0.428 | 0.278 | 0.0231 | 0.418 | 0.805 | 0.465 | -0.187 | 0.249 | 0.51 | 0.556 | -0.0216 |
| COc1ccc([Si](C)(C)[C@@H]2[C@@H](CC(=O)N3CCC[C@H]3CO)O[C@]3(C(=O)N(Cc4ccc(N5CCC5=O)cc4)c4ccccc43)[C@H]2C)cc1 | -0.166 | 1.16 | 0.708 | 0.0408 | 1.22 | 0.123 | 0.0655 | -0.473 (inactive) | 0.61 | 0.398 | 0.35 | 0.489 | 0.33 | 0.194 | 0.196 | -1.96 | 0.499 | 0.593 | 0.343 | -0.124 |
| CCOC(=O)C[C@H]1[C@H](OC(=O)c2cc3ccccc3oc2=O)[C@@H](NC(=O)c2ccccc2)c2cc(OCCCO)ccc2N1C(=O)Cc1ccc(OC)cc1 | -0.0069 | 0.908 | 0.665 | -0.113 | 0.575 | 0.33 | -0.194 | -1.78 (inactive) | 0.905 | 0.714 | 0.433 | 0.909 | 0.511 | 0.506 | 0.378 | -0.824 | 0.357 | 0.163 | -0.422 | -0.182 |
| C=C1C=C(Br)C2(OCCCO2)[C@H]2OC12 (stereo not given in full) | -0.116 | 0.104 | 0.0347 | -0.076 | 0.313 | -0.118 | -0.533 | -0.0861 (inactive) | 0.125 | 0.259 | 0.442 | 0.322 | 0.536 | 0.831 | -0.524 | 1.38 | 0.333 | -0.367 | -0.755 | -0.176 |
| COc1c(C)cc(-c2cc3c(c(CCc4ccccc4)n2)[Si](C(C)C)(C(C)C)OC3)cc1C | -0.0866 | 0.288 | 0.34 | 0.0068 | -0.615 | 0.335 | 0.156 | -1.28 (inactive) | 0.513 | 0.723 | 0.927 | 0.567 | 0.162 | 0.474 | 0.804 | 0.336 | 0.474 | -0.354 | -0.381 | -0.152 |
| COc1ccc(/C=C/C(=O)c2cccc(OCC(=O)OC(C)(C)C)c2)cc1 | -0.102 | -0.584 | -0.974 | -0.304 | 0.726 | 0.145 | 0.436 | -0.611 (inactive) | -0.189 | 0.483 | -0.693 | -0.525 | -0.442 | 0.379 | 0.268 | 1.33 | -0.606 | -0.0784 | -0.159 | -0.173 |

From PubChem BioAssay
